Laboratory results from PubChem BioAssay (Tox21).
Records with an inconclusive call do not appear. Unmarked numbers belong to inactive results. The source made the active and inactive calls. The call rests on the fitted dose curve; in most records, active means well fitted curve in the direction sought with a large enough effect in the repeat runs; inconclusive means weak or mixed curves; inactive means no such curve, though single readings can be large; an effect the other way counts as inactive or inconclusive.

Assay: qHTS RealTime-Glo MT Cell Viability Assay in HepG2 cells - 8 hour (AID 1224873); further: nearly all actives have a fitted effect of over 55% in size
Conditions: RealTime-Glo luminescence; series mostly up to 76.8 µM; viability change, negative = cytotoxic: at the top concentration
How it was run: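 HepG2 cells mixed with RealTime-Glo MT reagents (NanoLuc plus cell-permeant prosubstrate) were seeded at 600 cells/well, incubated 5 h at 37 C/5% CO2, then pinned with compounds in DMSO; nonlytic luminescence tracked viability during 40 h treatment.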
On the % scale 0 is the no-effect control and ±100 the full control effect; potency means the concentration at half of the fitted maximal effect.

| Structure (SMILES) | viability change, negative = cytotoxic | Potency |
| --- | --- | --- |
| CO/N=C1\CN(c2nc3c(cc2F)c(=O)c(C(=O)O)cn3C2CC2)CC1CN (stereo not drawn) | 2.2% [at 35.3 µM] |  |
| c1cnc2c(n1)CCCC2 | -12.3% |  |
| CCCCCC=CCC=CCCCCCCCC(=O)OCC | -12.5% [at 35.3 µM] |  |
| CC(C)=CC=O | 0.142% |  |
| CC(C)c1nnc2ccc(-c3ocnc3-c3cc(F)ccc3F)cn12 | 3.4% |  |
| Cc1cc2nc3ccc(=[N+](C)C)cc-3sc2cc1N |  | 9.52 µM (active) |
| O=C(/C=C/c1ccccc1)OCCCc1ccccc1 | 2.07% |  |
| OCCSc1ccccc1 | -0.81% |  |
| C=CC(C)(O)CCCC(C)CCCC(C)CCCC(C)C (stereo not drawn) | 2.24% |  |
| COC(=O)[C@@H]1CC2=CC(=O)CC[C@]2(C)[C@@]23O[C@@H]2C[C@@]2(C)[C@@H](CC[C@@]24CCC(=O)O4)[C@H]13 | 6.17% [at 35.3 µM] |  |
| CCCCOC(=O)CCS | 2.22% |  |
| CCC(C)=O | 0.478% |  |
| N#C[C@@H]1C[C@@H]2C[C@@H]2N1C(=O)[C@@H](N)C12CC3CC(CC(O)(C3)C1)C2 | -0.922% [at 35.3 µM] |  |
| CCN(Cc1cccc(S(=O)(=O)O)c1)c1ccc(C(=C2C=CC(=[N+](CC)Cc3cccc(S(=O)(=O)[O-])c3)C=C2)c2ccccc2)cc1 | -0.304% [at 35.3 µM] |  |

Assay: qHTS RealTime-Glo MT Cell Viability Assay in HEK293 cells - 40 hour (AID 1224874); further: nearly all actives have a fitted effect of over 50% in size
Conditions: RealTime-Glo luminescence; max response: stronger effect = lower value
How it was run: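 Real-time viability in HEK293: signal arises when living cells convert a prosubstrate for NanoLuc in the medium, so luminescence tracks viable cell number. Compound (23 nL, DMSO) added 5 h post-seeding; kinetic reads at 0–40 h, 37 C.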

| Structure (SMILES) | max response [%] | Potency |
| --- | --- | --- |
| Cc1cc(OI)c(C(C)C)cc1-c1cc(C(C)C)c(OI)cc1C | -0.141 |  |
| C[N+](C)(C)CCOC(N)=O | 0.438 |  |
| CC(C)(O)c1ccccc1CC[C@@H](SCC1(CC(=O)O)CC1)c1cccc(/C=C/c2ccc3ccc(Cl)cc3n2)c1 | 0.38 |  |
| CCCCC(CC)CNCC(CC)CCCC (stereo not drawn) | 8.85 |  |
| COCCOC |  | 0.83 µM (active) |
| CC(=O)Nc1ccccc1C | 1.18 |  |
| C/C=C(\C)C(=O)OCCC(C)CCC=C(C)C (stereo not drawn) | 5.27 |  |
| CCCCCCCC/C=C\CCCCCCCC(=O)OC(CO)CO | 0.119 |  |
| CCn1nc(C)c2c1C(=O)NCC(c1ccc(O)cc1)=N2 | 0.626 |  |
| Cc1ccnc2ccccc12 | 6.48 |  |
| CCn1cc(C(=O)O)c(=O)c2cc(F)c(N3CCNCC3)nc21 | 10.3 |  |
| Brc1cc(-c2ccc(Br)c(Br)c2Br)cc(Br)c1Br | 4.87 |  |
| CCC1(C)CC(=O)NC1=O (stereo not drawn) | 1.67 |  |
| O=S(=O)(c1ccccc1)c1ccc(Cl)cc1 | -0.98 |  |
| O=C(O)c1c(O)c(-c2ccccc2)nc2ccccc12 | 0.412 |  |
| CC(C)(C)C(=O)O | 6.48 |  |
| CCOC(=O)OCC | 7.38 |  |
| CN1Cc2cc(C(=O)N3CCC(C4CCNCC4)CC3)ccc2N[C@@H](CC(=O)O)C1=O | 0.441 |  |
| OC(CCCN1CCCCC1)(c1ccccc1)c1ccccc1 | 0.842 |  |
| CCN(CC)CCNC(=O)c1ccc(NC(C)=O)cc1 | -0.786 |  |

| Structure (SMILES) | max response [%] | Potency |
| --- | --- | --- |
| CC(C)CCCCCOC(=O)CCCCC(=O)OCCCCCC(C)C | 3.71 |  |
| O=C(CS)OCCOC(=O)CS | 0.141 |  |
| CCCCCCCCCOC(C)=O | -10.8 |  |
| O=C(O)Cc1ccc(-c2ccccc2)cc1 | 10.5 |  |
| CC(=O)Nc1ccc(N)cc1 | 4.7 |  |
| CO/N=C1\CN(c2nc3c(cc2F)c(=O)c(C(=O)O)cn3C2CC2)CC1CN (stereo not drawn) | 8.45 |  |
| c1cnc2c(n1)CCCC2 | 1.7 |  |
| CCCCCC=CCC=CCCCCCCCC(=O)OCC | -1.44 |  |
| CC(C)=CC=O | 12.5 |  |
| CC(C)c1nnc2ccc(-c3ocnc3-c3cc(F)ccc3F)cn12 |  | 19.5 µM (active) |
| Cc1cc2nc3ccc(=[N+](C)C)cc-3sc2cc1N |  | 2.13 µM (active) |
| O=C(/C=C/c1ccccc1)OCCCc1ccccc1 | -1.1 |  |
| OCCSc1ccccc1 | -28.1 |  |
| C=CC(C)(O)CCCC(C)CCCC(C)CCCC(C)C (stereo not drawn) | 6.13 |  |
| COC(=O)[C@@H]1CC2=CC(=O)CC[C@]2(C)[C@@]23O[C@@H]2C[C@@]2(C)[C@@H](CC[C@@]24CCC(=O)O4)[C@H]13 | 1.85 |  |
| CCCCOC(=O)CCS | 5.96 |  |
| CCC(C)=O | 15.5 |  |
| N#C[C@@H]1C[C@@H]2C[C@@H]2N1C(=O)[C@@H](N)C12CC3CC(CC(O)(C3)C1)C2 | 10.4 |  |
| CCN(Cc1cccc(S(=O)(=O)O)c1)c1ccc(C(=C2C=CC(=[N+](CC)Cc3cccc(S(=O)(=O)[O-])c3)C=C2)c2ccccc2)cc1 | 3.22 |  |
